{"source": "a collection of fitness landscapes (doi:10.1126/science.1257360)", "parents": {"B1": {"name": "PhoQ; a variant is named by its letters at X, in order, P23837 (parent)", "chain": "MKKLLRLFFPLSLRVRFLLATAAVVLVLSLAYGMVALIGYSVSFDKTTFRLLRGESNLFYTLAKWENNKLHVELPENIDKQSPTMTLIYDENGQLLWAQRDVPWLMKMIQPDWLKSNGFHEIEADVNDTSLLLSGDHSIQQQLQEVREDDDDAEMTHSVAVNVYPATSRMPKLTIVVVDTIPVELKSSYMVWSWFIYVLSANLLLVIPLLWVAAWWSLRPIEALAKEVRELEEHNRELLNPATTRELTSLVRNLNRLLKSERERYDKYRTTLTDLTHSLKTPLXXLQXXLRSLRSEKMSVSDAEPVMLEQISRISQQIGYYLHRASMRGGTLLSRELHPVAPLLDNLTSALNKVYQRKGVNISLDISPEISFVGEQNDFVEVMGNVLDNACKYCLEFVEISARQTDEHLYIVVEDDGPGIPLSKREVIFDRGQRVDTLRPGQGVGLAVAREITEQYEGKIVAGESMLGGARMEVIFGRQHSAPKDE"}}, "note": "In all, about 140,000 sequences were measured (“enrichment ratio after two sorts for PhoP signalling”: median about 0, highest 2% from about 11 on). For the sample, the highest values were picked, then their nearest neighbours and some sequences at random.", "data": [{"variants_of": "B1", "assay": "enrichment ratio after two sorts for PhoP signalling (ratio (wild type AVST 3.29)); higher = more functional", "settings": "with PhoP (E. coli)", "values": [{"variant": "AGII", "enrichment ratio": 33.2}, {"variant": "ANPI", "enrichment ratio": "≤ 0.25"}, {"variant": "ANHE", "enrichment ratio": "≤ 0.25"}, {"variant": "ANIE", "enrichment ratio": "≤ 0.25"}, {"variant": "TGII", "enrichment ratio": "≤ 0.25"}, {"variant": "LPYL", "enrichment ratio": "≤ 0.25"}, {"variant": "MLTL", "enrichment ratio": 8.8}, {"variant": "YPKQ", "enrichment ratio": "≤ 0.25"}, {"variant": "RNCE", "enrichment ratio": "≤ 0.25"}, {"variant": "IICI", "enrichment ratio": "≤ 0.25"}, {"variant": "MPFW", "enrichment ratio": "≤ 0.25"}, {"variant": "LFPW", "enrichment ratio": "≤ 0.25"}, {"variant": "RNAC", "enrichment ratio": "≤ 0.25"}, {"variant": "NMMW", "enrichment ratio": "≤ 0.25"}, {"variant": "QIFK", "enrichment ratio": "≤ 0.25"}, {"variant": "QINA", "enrichment ratio": "≤ 0.25"}, {"variant": "QQLA", "enrichment ratio": "≤ 0.25"}, {"variant": "PAGS", "enrichment ratio": "≤ 0.25"}, {"variant": "FDMV", "enrichment ratio": "≤ 0.25"}, {"variant": "ANFA", "enrichment ratio": "≤ 0.25"}, {"variant": "ANHF", "enrichment ratio": "≤ 0.25"}, {"variant": "ANLC", "enrichment ratio": 22.4}, {"variant": "ADMV", "enrichment ratio": 35.3}, {"variant": "GNLH", "enrichment ratio": 1.09}, {"variant": "LNLC", "enrichment ratio": "≤ 0.25"}, {"variant": "ADLH", "enrichment ratio": 5.09}, {"variant": "AHLC", "enrichment ratio": "≤ 0.25"}, {"variant": "ANLH", "enrichment ratio": 13}, {"variant": "AIMV", "enrichment ratio": 5.05}, {"variant": "ANCI", "enrichment ratio": 19.9}, {"variant": "MAIR", "enrichment ratio": "≤ 0.25"}, {"variant": "TWDF", "enrichment ratio": "≤ 0.25"}, {"variant": "QNMP", "enrichment ratio": "≤ 0.25"}, {"variant": "QKNG", "enrichment ratio": "≤ 0.25"}, {"variant": "VWKN", "enrichment ratio": "≤ 0.25"}, {"variant": "TWHE", "enrichment ratio": "≤ 0.25"}, {"variant": "ANAW", "enrichment ratio": "≤ 0.25"}, {"variant": "EGLC", "enrichment ratio": "≤ 0.25"}, {"variant": "ADYV", "enrichment ratio": "≤ 0.25"}, {"variant": "AIIV", "enrichment ratio": 3.98}, {"variant": "AGIS", "enrichment ratio": 2.92}, {"variant": "ANNS", "enrichment ratio": 12.9}, {"variant": "ANYR", "enrichment ratio": "≤ 0.25"}, {"variant": "AGIV", "enrichment ratio": 14.4}, {"variant": "ADIV", "enrichment ratio": 12.5}, {"variant": "AGWV", "enrichment ratio": "≤ 0.25"}, {"variant": "ADNS", "enrichment ratio": "≤ 0.25"}, {"variant": "ANSI", "enrichment ratio": 18}, {"variant": "GNSI", "enrichment ratio": 4.37}, {"variant": "LNSI", "enrichment ratio": "≤ 0.25"}, {"variant": "EFTF", "enrichment ratio": "≤ 0.25"}, {"variant": "GVQP", "enrichment ratio": "≤ 0.25"}, {"variant": "PEHG", "enrichment ratio": "≤ 0.25"}, {"variant": "WTQP", "enrichment ratio": "≤ 0.25"}, {"variant": "TWFQ", "enrichment ratio": "≤ 0.25"}, {"variant": "QNLY", "enrichment ratio": "≤ 0.25"}, {"variant": "KERI", "enrichment ratio": "≤ 0.25"}, {"variant": "KAIG", "enrichment ratio": "≤ 0.25"}, {"variant": "RCHM", "enrichment ratio": "≤ 0.25"}, {"variant": "ANIV", "enrichment ratio": 13.7}, {"variant": "ANHN", "enrichment ratio": "≤ 0.25"}, {"variant": "ANIS", "enrichment ratio": 4.66}, {"variant": "HKAP", "enrichment ratio": "≤ 0.25"}, {"variant": "SKLF", "enrichment ratio": 11}, {"variant": "SKVM", "enrichment ratio": 19.7}, {"variant": "SKVA", "enrichment ratio": 1.14}, {"variant": "SKLA", "enrichment ratio": 8.7}, {"variant": "SKLM", "enrichment ratio": 16.3}, {"variant": "NDKA", "enrichment ratio": "≤ 0.25"}, {"variant": "ITMN", "enrichment ratio": "≤ 0.25"}, {"variant": "VVYG", "enrichment ratio": "≤ 0.25"}, {"variant": "VHNY", "enrichment ratio": "≤ 0.25"}, {"variant": "HMES", "enrichment ratio": "≤ 0.25"}, {"variant": "TVTM", "enrichment ratio": 16.6}, {"variant": "AGTS", "enrichment ratio": 7.67}, {"variant": "YWTM", "enrichment ratio": "≤ 0.25"}, {"variant": "TVNM", "enrichment ratio": 13.5}]}]}
